Experimental data published in the OligoGym collection.

Each sequence was assayed against XAGE3 (assay: pooled miR-30 sensor sort-seq; sequence = guide strand). Details: shRNA.

Going from TGGTACACTTCTCCTCGGCCTA to TTTCAGTTGGTGGTTCCTCTTG, the sensor-assay potency score (higher = more potent) rises from -1.1 to -0.62.

Compared with TGCACCCTGATCTTCTTCTCTC, TTCTTCTCTCTCCTGACCAGGT is higher in sensor-assay potency score (higher = more potent): -0.916 for the first, -0.766 for the second.

First: TCTCTCTCCTGACCAGGTGCAG
Second: TCTCCTGACCAGGTGCAGGATC
The sensor-assay potency score (higher = more potent) of the first is lower: -1.38 for the first, -0.873 for the second.

First: TTCCTCTTGCTGAGGCTCCTCA
Second: TGATCTTCTTCTCTCTCCTGAC
The sensor-assay potency score (higher = more potent) of the first is higher: -0.958 for the first, -1.05 for the second.

Compared with TTTAAGTCAAATATCTTAGATA, TGGCATTTTAAATTGTTCTGAT is higher in sensor-assay potency score (higher = more potent): -0.923 for the first, -0.221 for the second.

In the case of TCTTCTTCTCTCTCCTGACCAG, the sensor-assay potency score (higher = more potent) is reported as -1.02.

What follows are sequences tested against XAGE5 in the same assay as above. Details: shRNA.

Compared with TTTCAGTTGGTGGTTCTTCTTG, TAGGCACTTGAATCTCAGCTGC is higher in sensor-assay potency score (higher = more potent): -0.699 for the first, -0.239 for the second.

Compared with TTAGGCACTTGAATCTCAGCTG, AAGTCGTAAACATCGTCTTGGT is lower in sensor-assay potency score (higher = more potent): 0.649 for the first, -0.56 for the second.

First: TCATCTTCTCTCTTCTGACCAG
Second: TTCAGTTGGTGGTTCTTCTTGT
The sensor-assay potency score (higher = more potent) of the first is lower: -0.307 for the first, 0.414 for the second.

First: TTCTTCTTGTTGAGGCTCTGGC
Second: TTTTAAATTGCTCTGATTTTGG
The sensor-assay potency score (higher = more potent) of the first is higher: -0.323 for the first, -0.858 for the second.

Compared with TGAGCAAGTCGTAAACATCGTC, TATCTCCGCATTCATCCCCAGT is lower in sensor-assay potency score (higher = more potent): -0.511 for the first, -1.35 for the second.

Compared with CAAGTCGTAAACATCGTCTTGG, TTGGTGGTTCTTCTTGTTGAGG is lower in sensor-assay potency score (higher = more potent): -0.817 for the first, -1.63 for the second.

Each sequence was assayed against XCL2 in the same assay as above. Details: shRNA.

Compared with TTGATTCTGCTAACTGGCAGTC, CTTGATTCTGCTAACTGGCAGT is lower in sensor-assay potency score (higher = more potent): -0.401 for the first, -1.63 for the second.

First: TATAATCTCAGTCCATGAGGGT
Second: TCACACAGGTCCTCCTATGTGA
The sensor-assay potency score (higher = more potent) of the first is higher: -0.365 for the first, -0.506 for the second.

Compared with TCTTGATTCTGCTAACTGGCAG, ATAATCTCAGTCCATGAGGGTG is lower in sensor-assay potency score (higher = more potent): -0.712 for the first, -1.29 for the second.

Compared with CTATGTGAGACTTCACTCCCTA, TGCTAACTGGCAGTCGCTGGGT is lower in sensor-assay potency score (higher = more potent): -0.487 for the first, -0.761 for the second.

Going from TAAAAGGTGAGTATAATCTCAG to TCTGCTAACTGGCAGTCGCTGG, the sensor-assay potency score (higher = more potent) falls from -0.178 to -0.99.

First: TATGTGAGACTTCACTCCCTAC
Second: TTCTGCTAACTGGCAGTCGCTG
The sensor-assay potency score (higher = more potent) of the first is higher: -0.968 for the first, -1.02 for the second.

These sequences were tested against XKR5 in the same assay as above. Details: shRNA.

Compared with TATCTGTGAAGTCTGAGGCTAG, TTAGTTATTACAAGCACACAGG is lower in sensor-assay potency score (higher = more potent): 0.0293 for the first, -0.438 for the second.

First: TAATATTGTACCCTAATCCAAA
Second: TTGTAGAACAGAACCAGACTCA
The sensor-assay potency score (higher = more potent) of the first is lower: -1.28 for the first, 0.203 for the second.

For TAAATTACCAGTGAGACACTGC, the sensor-assay potency score (higher = more potent) was 0.68.
